From PubChem BioAssay
Calls of active or inactive are those of the source. How the calls were made is not given here.

target: Pantothenate synthetase (Mycobacterium tuberculosis (strain ATCC 25618 / H37Rv)) (UniProt P9WIL5); assay: Coupled enzyme confirmation of inhibitors against recombinant Mtb PanC (AID 375); details: coupled enzyme assay; at 10 µM, hits give high values;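 further: 0% = full reaction with vehicle and 100% = no enzyme background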
Sequence (P9WIL5 whole entry, looked up): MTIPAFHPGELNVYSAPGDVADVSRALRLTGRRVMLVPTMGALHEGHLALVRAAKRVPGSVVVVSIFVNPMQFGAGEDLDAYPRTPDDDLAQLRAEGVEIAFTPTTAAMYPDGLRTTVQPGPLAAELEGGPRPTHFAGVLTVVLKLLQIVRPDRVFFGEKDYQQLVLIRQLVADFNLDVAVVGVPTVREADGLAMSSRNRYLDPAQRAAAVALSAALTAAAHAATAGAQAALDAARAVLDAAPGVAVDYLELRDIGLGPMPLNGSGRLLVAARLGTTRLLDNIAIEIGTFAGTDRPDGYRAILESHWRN

SMILES	inhibition
CCn1cc(C(=O)O)c(=O)c2ccc(C)nc21	0% (inactive)
Cn1c(=O)c2c(nc(CN3CCN(Cc4ccccc4)CC3)n2Cc2cccc(Cl)c2)n(C)c1=O	0% (inactive)
NC(=O)c1oc2ccc(Cl)cc2c1NC(=O)CN1CCOCC1	1% (inactive)
O=C1CCC(=O)N1OCCCCOc1ccccc1	2% (inactive)
COc1ccc(CCNC(=O)c2cnc3scc(C)n3c2=O)cc1OC	0% (inactive)
Cc1csc(NC(=O)c2ccoc2C)n1	0% (inactive)
CCn1cc(C(=O)O)c(=O)c2cc(F)c(N3CCN(C(=O)Nc4ccccc4)CC3)cc21	1% (inactive)
Cn1nnnc1SCC(=O)Nc1ccccc1C(=O)NCc1ccccc1	0% (inactive)
CN1C(=O)c2oc3ccccc3c(=O)c2C1c1ccccn1 (stereo not given)	0% (inactive)
Cc1ccc(S(=O)(=O)N(CCO)c2cc3c(s2)CCCC3)cc1	0% (inactive)
O=C(CC(SCCO)c1ccc2c(c1)OCO2)c1ccco1 (stereo not given)	0% (inactive)
Cc1cc(-c2ccccc2)nc2cc(C(=O)NCCCn3ccnc3)nn12	7% (inactive)
Nc1nnnn1/N=C/c1ccccc1OCc1ccccc1	0% (inactive)
COc1cc(CO)cc(-c2cc(CO)cc(OC)c2OC)c1OC	0% (inactive)
CCOC(=O)/C(C#N)=C1\Nc2ccccc2N=C1N(CC(C)C)CC(C)C	6% (inactive)
CCCn1c(SCC(=O)N2CCCc3ccccc32)nnc1-c1ccccn1	3% (inactive)
Cc1ccccc1C(=O)NC1CCN(CC(=O)Nc2nccs2)CC1	0% (inactive)
N#Cc1nc(-c2ccco2)oc1NCCc1ccccc1	0% (inactive)
O=C(CCSc1ccccc1)N1CCOCC1	0% (inactive)
CC(COc1ccccc1)N(CCCl)Cc1ccccc1 (stereo not given)	0% (inactive)

SMILES	inhibition
CCOC(=O)C1C(=O)NC(SCC(=O)Nc2nccs2)=C(C#N)C1c1ccccc1OCC (stereo not given)	0% (inactive)
CCCN1CCC(NC(=O)Nc2ccc(OC)c(OC)c2)CC1	0% (inactive)
COc1cccc(N2C(=O)C(O)=C(C(C)=O)C2c2ccc(OC)c(OC)c2)c1 (stereo not given)	0% (inactive)
c1ccc2c3nnc4n(c-3nc2c1)CCCS4	1% (inactive)
Cc1ccc(/C(O)=C2\C(=O)C(=O)N(CCCN(C)C)C2c2ccccn2)cc1 (stereo not given)	1% (inactive)
COc1ccc2[nH]c(=O)c(CN(CC3CCCO3)C(=O)Nc3ccc(F)cc3)cc2c1 (stereo not given)	0% (inactive)
O=C(Cn1[nH]c(=O)c2ccccc2c1=O)OCC(=O)N1CCCc2ccccc21	5% (inactive)
CC1=Nn2c(nnc2-c2ccccc2)SC1	0% (inactive)
c1nc(NCC2CCCO2)c2[nH]cnc2n1 (stereo not given)	0% (inactive)
CCN1CCN(CCCNC(=O)c2cn(CCOC)c(=O)c3c2c2ccccc2n3C)CC1	0% (inactive)
Cc1cccc(NC(=O)CS(=O)(=O)c2cn(C)c3ccccc23)c1	0% (inactive)
CCOc1ccc(C(=O)N(Cc2ccc(N(C)C)cc2)C2CCS(=O)(=O)C2)cc1 (stereo not given)	0% (inactive)
CCOC(=O)Cn1nnc(-c2ccc(SC)cc2)n1	0% (inactive)
Fc1ccc(C(c2ccc(F)cc2)N2CCN(C/C=C/c3ccccc3)CC2)cc1	0% (inactive)
CCc1cccc2c3c([nH]c12)C(CC)(CC(=O)O)OCC3 (stereo not given)	0% (inactive)
CC(=O)Nc1ccc(-c2cc3ccccc3o2)cc1	8% (inactive)
Cc1ccc(C)c(N2C(=O)CN=C2Nc2ccccc2Cl)c1	4% (inactive)
Cc1ccccc1C(=O)NC1CCN(Cc2nnnn2Cc2ccccc2)CC1	4% (inactive)
O=c1c2ccccc2nc(SCc2cccc(F)c2)n1Cc1ccco1	4% (inactive)
c1ccc(CNc2ncnc3ccccc23)cc1	12% (inactive)
